Assay results: PubChem BioAssay AID1224861 (National Center for Advancing Translational Sciences (NCATS), 2016)
Records with an inconclusive call do not appear. Where a call stands in place of a potency, no number is given. The source made the active and inactive calls. Calls follow the shape of the dose curve; as a rule, active = well fitted cell-killing curve with a large enough effect; inconclusive = small, poorly fitted or top-dose-only effect, or effect the other way; inactive = flat fitted curve, though single readings scatter.

Assay: Compound cytotoxicity measured by an ATP content assay as a counter-screen for lead compounds in human astrocytes
Settings: human astrocytes viability, ATP luminescence; series mostly up to 46.1 µM
Description: National Center for Advancing Translational Sciences [NCATS] Johns Hopkins University School of Medicine Florida State University Assay Overview: Many compounds can cause cytotoxicity at high compound concentrations. […] The compound cytotoxicity may also cause side effects or toxicity in human. Thus, the compound cytotoxicity needs to be measured in each cell type and each compound incubation time - same as these in the compound screening assay. The compound cytotoxicity can be measured by cell viability assays such as the ATP content assay. We use an ATP content assay kit for cell viability measurement. It measures ATP content (level) in human astrocytes using a luminescence readout that is proportional to viable cell numbers. Decrease in the luminescence signal after the compound treatment indicates reduced cell viability and cell death caused by compound treatment.
Assay Protocol Summary: The medium for astrocytes contains AM basal medium (ScienCell, Cat.# 1801), AGS (ScienCell, Cat.# 1801), 10% FBS, and 1% Pen/Strep. The ATP content assay kit (PerkinElmer, Cat.# 6016731) was used to determine cell viability. The reagent was reconstituted and prepared as described by the manufacturer. Cells were seeded in 384- or 1536-well assay plates and cultured at 37 C with 5% CO2 for 16 to 20 hours. The typical cell seeding density in the 1536-well plate assay is 350 cells/well in 3 ul medium for astrocytes in the tissue cultured treated/PDL coated plates. Compounds were added to cells and incubated for a specific time such as 6, 24, or 72 hours before addition of the reagent mixture of the ATP content assay kit at 1:1 ratio. After incubation at room temperature for 10 minutes, the luminescence intensity in assay plates was measured using a ViewLux plate reader (PerkinElmer). […] The percentage inhibitions of the decreased cell viability by small molecules were then calculated that indicate compound cytotoxicity.

Row | SMILES | Potency
1 | CC(C)[N+](C)(CCC(C(N)=O)(c1ccccc1)c1ccccc1)C(C)C | inactive
2 | COP(=S)(OC)SCN1C(=O)c2ccccc2C1=O | inactive
3 | Cc1ccc([N+](=O)[O-])[c]2c1[O][Hg]2 | 3.08 µM (active)
4 | CN1CC[C@@]2(C)c3cc(OC(=O)Nc4ccccc4)ccc3N(C)[C@@H]12 | inactive
5 | COC1(CS(=O)c2ccccc2)CCN(CCc2c[nH]c3ccc(F)cc23)CC1 (centres undefined) | inactive
6 | COc1cccc2c1C(=O)c1c(O)c3c(c(O)c1C2=O)C[C@@](O)(C(=O)CO)CC3OC1CC(N2CCOC(OC)C2)C(O)C(C)O1 (some centres undefined) | inactive
7 | CC(O)CN1CCN(CC(=O)[O-])CCN(CC(=O)[O-])CCN(CC(=O)[O-])CC1.[Gd+3] (centres undefined) | inactive
8 | O=C1CCC[C@@H]2[C@H]3CCCN4CCC[C@@H](CN12)[C@@H]34 | inactive
9 | O=C(Nc1ccc(Br)cc1)c1cc(Br)cc(Br)c1O | 15.5 µM (active)
10 | O=c1c2ccccc2[se]n1-c1ccccc1 | 9.75 µM (active)
11 | O=C1C=CC[C@@H]2[C@H]3CCCN4CCC[C@@H](CN12)[C@@H]34 | inactive
12 | Oc1ccc([C@H]2CNCc3c2ccc(O)c3O)cc1O | inactive
13 | CC[n+]1c(-c2ccccc2)c2cc(N)ccc2c2ccc(N)cc21 | inactive
14 | CC(C)N[C@@H]1CCn2c(=O)[nH]c3cccc(c32)[C@@H]1O | inactive
